# Reference: PubChem BioAssay (NCATS)
# Records with an inconclusive call do not appear. Activity calls are given as the source filed them. The call rests on the fitted dose curve; in most records, active means well fitted inhibition curve with a large enough effect; inconclusive means small, poorly fitted or top-dose-only effect; inactive means flat fitted curve, though single readings scatter.
# System: HEK293
# Assay: Cytotoxic Profiling of Annotated Libraries Using Quantitative High-Throughput Screening (AID 1296008); further: nearly all actives have a fitted effect of over 60% in size
# Conditions: Five cell lines viability, CellTiter-Glo ATP luminescence, 48-72 h; max response: hits give low values
# Text: Cell-based phenotypic screening is a commonly used approach to discover biological pathways, novel drug targets, chemical probes and high-quality hit-to-lead molecules. Many hits identified from high-throughput screening campaign are ruled out through a series of follow-up potency, selectivity/specificity, and cytotoxicity assays. Prioritization of molecules with little or no cytotoxicity for a more in-depth downstream evaluation influence the future direction of projects, so cytotoxicity profiling of the screening libraries at early stage is essential for increasing the likelihood of candidate success. […] For the annotated library, we also examined the primary targets and mechanistic pathways regularly associated with cell death. To our knowledge, this is the first study to use high-throughput screening to profile large libraries for cytotoxicity assessment in both normal and cancer cell lines. In summary, the results generated here constitutes a valuable resource for the scientific community and provides insight on identifying cytotoxic compounds with particular mechanisms of action, and prioritizing compounds with suitable cytotoxicity profile for further evaluation.
# A pintool (Kalypsys) was used to transfer 23 nL of compound solution to the 1536-well assay plates. After 48 or 72 hr incubation at 37 degree Celsius, 5% CO2 and 95% humidity, 2.5 uL of CellTiter-Glo (Promega) was dispensed into each well using a dispenser (Aspect Automation, St. Paul, MN) with solenoid valves (Lee Valves, Westbrook CT). Plates were left at room temperature for 10 min before imaging the ATP-coupled luminescence using a ViewLux microplate imager (PerkinElmer, Waltham, MA).
# On the % scale 0 is the no-effect control and ±100 the full control effect; potency means the concentration at half of the fitted maximal effect.
Compound,max response,Potency,outcome
NC(=O)[C@H](O[C@@H]1O[C@H](CO)[C@@H](O)[C@H](O)[C@H]1O)c1ccccc1,-3.01% (inactive),–,–
O=C(OC[C@H]1O[C@H](O[C@]2(CO)O[C@H](CO)[C@@H](O)[C@@H]2O)[C@H](O)[C@@H](O)[C@@H]1O)c1ccccc1,1.14% (inactive),–,–
COc1ccc(CCC(=O)c2c(O)cc(O)cc2O[C@@H]2O[C@H](CO)[C@@H](O)[C@H](O)[C@H]2O)cc1,-3.22% (inactive),–,–
CCC[C@@H]1O[C@@H]2C[C@H]3[C@@H]4CCC5=CC(=O)C=C[C@]5(C)[C@H]4[C@@H](O)C[C@]3(C)[C@]2(C(=O)CO)O1,0.791% (inactive),–,–
C=C1C(=O)O[C@@H]2C[C@H](C)[C@@]3(O)C=C(C(C)=O)[C@]4(CC3C[C@H]12)C(=O)O[C@H]1C[C@@H](C)C(CCC(C)=O)=CC[C@H]14 (stereo not given in full),-5.38% (inactive),–,–
C=C(C(=O)O)C1CCC2(C)CCC(O)C(=C)C2C1 (stereo not given),-0.847% (inactive),–,–
CC(C)c1nnc(-c2ccc(-c3ccccc3)nc2)n1-c1cccc2nonc12,3.01% (inactive),–,–
C/C1=C\[C@H]2OC(=O)[C@@H](C)[C@@H]2CC/C(C(=O)O)=C/CC1,-16.7% (inactive),–,–
CO[C@H]1C[C@@H]2CC[C@@H](C)[C@@](O)(O2)C(=O)C(=O)N2CCCC[C@H]2C(=O)O[C@H]([C@H](C)C[C@@H]2CC[C@@H](OP(C)(C)=O)[C@H](OC)C2)CC(=O)[C@H](C)/C=C(\C)[C@@H](O)[C@@H](OC)C(=O)[C@H](C)C[C@H](C)/C=C/C=C/C=C/1C,–,0.0063 µM (active),–
Cc1[nH]c2ccccc2c1C1=C(NCCc2ccc(F)cc2)C(=O)N(C)C1=O,-22.2% (inactive),–,–
Cc1ccc(C(=O)Nc2noc3ccccc23)cc1,–,18.4 µM (active),–
Cc1csc(NC(=O)c2ccc(COc3cccc(Cl)c3)o2)n1,-17.1% (inactive),–,–
O=C(Nc1ccccc1-c1cn2c(CN3CCNCC3)csc2n1)c1ccc2ccccc2n1,-4.98% (inactive),–,–
CC1=C(C(=O)O)/C(=C/CO[C@@H]2O[C@H](COC(=O)/C=C/c3ccc(O)cc3)[C@@H](O)[C@H](O)[C@H]2O)C(O)C1 (stereo not given in full),1.96% (inactive),–,–
CC1(C)CCC[C@@]2(C)C1[C@H](OC(=O)/C=C/C=C/C(=O)O)C=C1COC(=O)[C@@]12O (stereo not given in full),-4.94% (inactive),–,–
CC1(C)CC[C@]2(C(=O)O)CC[C@]3(C)C(=CCC4[C@@]5(C)C[C@@H](O)[C@H](O)C(C)(C)C5CC[C@]43C)C2C1 (stereo not given in full),–,–,inactive
COC(=O)C12C(=O)C(C)=C(O)C1(C)C(C)=CC1C3(CO)CCC(O)C(C)(C)C3CCC12C (stereo not given),1.96% (inactive),–,–
CC(=O)OC1C[C@@]2(C)[C@@H](CC[C@@H](C)[C@]23Cc2c(O)cc4c(c2O3)CNC4=O)C(C)(C)[C@@H]1O (stereo not given in full),1.75% (inactive),–,–
CCOc1ccc(NC(=S)N2CCC(C(O)(c3ccccc3)c3ccccc3)CC2)cc1,-4.42% (inactive),–,–
COC1=CC(=O)CC(C)C12Oc1cc(OC)cc(O)c1C2=O (stereo not given),0.0359% (inactive),–,–

Compound,max response,Potency,outcome
COc1cc(O)cc(/C=C/c2ccc(O[C@@H]3O[C@H](CO)[C@@H](O)[C@H](O)[C@H]3O)cc2)c1,-4.02% (inactive),–,–
COC(=O)CCSCc1ccc(-c2onc(C)c2NC(=O)OC(C)c2ccccc2Cl)cc1 (stereo not given),-7.48% (inactive),–,–
C=C1C[C@]23C[C@H]1CC[C@H]2[C@@]12CC[C@H](O)[C@@](C)(C(=O)O1)[C@H]2[C@@H]3C(=O)O,-4.65% (inactive),–,–
CC1=CC(=O)[C@H]2C(C)(C)CCC[C@]2(C)[C@@]1(O)CO,-15.2% (inactive),–,–
CCOc1ccc(S(=O)(=O)n2c(C)nc3ccccc32)cc1,-8.26% (inactive),–,–
C=CC(C)(C)c1[nH]c2cc3c(cc2c1CC1NC(=O)C2CCCN2C1=O)C=CC(C)(C)O3 (stereo not given),–,–,inactive
C=CC(=O)Nc1cc(Nc2ncc(Cl)c(-c3c[nH]c4ccccc34)n2)c(OC)cc1N(C)CCN(C)C,–,2.06 µM (active),–
CN(C)CCCCC(=O)Nc1ccc(NC(=S)NC(=O)c2ccc(C(C)(C)C)cc2)cc1,–,6.51 µM (active),–
C#CC[C@H](c1nc2cc(Cl)ccc2c(=O)n1Nc1ccccc1)N(CCCN)C(=O)c1cccc(Cl)c1F,–,1.46 µM (active),–
NCc1c[nH]c(=S)n1[C@@H]1CCc2c(F)cc(F)cc2C1,-9.28% (inactive),–,–
CCCn1c(=O)c2[nH]c(-c3ccc(OCC(=O)O)cc3)nc2n(CCC)c1=O,-2.68% (inactive),–,–
C=CC(C)(O)C(O)CC1C(C)(O)C(O)C(O)C2C(C)(C)CCCC21C (stereo not given),-10.3% (inactive),–,–
O=C(Nc1ccc(S(=O)(=O)Nc2nccs2)cc1)C(c1ccccc1)c1ccccc1,-0.0195% (inactive),–,–
CC/C=C\CC1C(=O)C=CC1(CCCCCCCC(=O)O)OC(C)=O (stereo not given),2.73% (inactive),–,–
C[C@@H]1O[C@@H](O[C@H]2[C@H](OC(=O)[C@]34CCC(C)(C)C[C@H]3C3=CCC5[C@@]6(C)C[C@H](O)[C@H](O[C@@H]7O[C@H](CO)[C@@H](O)[C@H](O)[C@H]7O)[C@@](C)(CO)C6[C@H](O)C[C@@]5(C)[C@]3(C)CC4)OC[C@H](O)[C@@H]2O)[C@H](O)[C@H](O)[C@H]1O[C@@H]1OC[C@@H](O)[C@H](O[C@@H]2OC[C@](O)(CO)[C@H]2O)[C@H]1O (stereo not given in full),-1.81% (inactive),–,–
CC1CCC2(OC1)OC1CC3C4CCC5C[C@@H](O[C@@H]6O[C@H](CO[C@@H]7OC[C@@H](O)[C@H](O)[C@H]7O)[C@H](O)[C@H](O)[C@H]6O)CC[C@]5(C)C4CC[C@]3(C)C1C2C (stereo not given in full),–,–,inactive
CC(C)C[C@H](CC(=O)NO)C(=O)N[C@H](C(=O)N[C@@H](C)C(=O)NCCN)C(C)(C)C,-1.44% (inactive),–,–
c1cc(Nc2cc(C3CC3)[nH]n2)nc(Nc2ccc3nc[nH]c3c2)n1,–,1.16 µM (active),–
CCC1C(=O)OC23C=C[C@@H]4C(C(=O)O)=CO[C@H](O[C@@H]12)[C@@H]43 (stereo not given in full),-24.7% (inactive),–,–
Cc1ncc(CCCN(C)C)cc1Nc1ncc2c(n1)-c1ccc(C(F)(F)F)cc1NC(=S)C2,-92.5% (inactive),–,–
